High-throughput results: PubChem BioAssay, The Scripps Research Institute Molecular Screening Center
ABHD5 PLIN5 PPI = ABHD5-PLIN5 interaction inhibitors, primary screen, cell lysate, split luciferase complementation, luminescence; Perilipin-5 (Homo sapiens) + 1-acylglycerol-3-phosphate O-acyltransferase ABHD5 (Homo …; Split G. princeps luciferase complementation, 4 h; inhibition, % at 4 µM; actives 0.78% (n = 360,000); AID 602281, 2012;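 active means inhibition above the mean inhibition across every tested compound plus 3 SD, cut at about 22% in these data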
PRMT1 inh = PRMT1 methyltransferase inhibitors, primary screen, biochemical, fluorescence polarization. recombinant PRMT1, activity-based probe fluorescence polarization. inhibition, % at 2.79 µM. actives 1.3% (n = 370,000). AID 652257, 2013. Protein arginine N-methyltransferase 1 (Homo sapiens), Q99873;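 active means inhibition above about 21% made by adding two undisclosed values, limit read from the data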
NOD2 RIPK2 PPI = NOD2-RIPK2 binding disruptors in cells, primary screen, fluorescence, CHO cells, BLA complementation. actives 0.38% (n = 360,000). Receptor-interacting serine/threonine-protein kinase 2 (Homo sapiens), O43353. inhibition, % at 4.98 µM. AID 624267, 2012. CCF4 ratio; in the data active means inhibition above about 21%
Target sequence (O43353 whole entry, looked up): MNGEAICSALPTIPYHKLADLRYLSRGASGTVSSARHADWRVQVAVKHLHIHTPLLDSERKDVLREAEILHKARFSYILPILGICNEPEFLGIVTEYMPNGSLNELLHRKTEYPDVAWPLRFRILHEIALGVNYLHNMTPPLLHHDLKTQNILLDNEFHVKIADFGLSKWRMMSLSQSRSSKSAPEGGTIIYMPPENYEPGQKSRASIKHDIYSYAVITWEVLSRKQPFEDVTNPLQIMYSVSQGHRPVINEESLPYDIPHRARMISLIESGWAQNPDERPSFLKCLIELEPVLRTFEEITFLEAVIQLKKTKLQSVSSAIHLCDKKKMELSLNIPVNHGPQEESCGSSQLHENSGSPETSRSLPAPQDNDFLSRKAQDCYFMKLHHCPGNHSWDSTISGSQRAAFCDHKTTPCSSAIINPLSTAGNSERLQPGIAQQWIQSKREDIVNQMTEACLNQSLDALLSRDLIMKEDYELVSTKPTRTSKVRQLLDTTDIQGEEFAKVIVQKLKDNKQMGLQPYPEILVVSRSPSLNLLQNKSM
rCAG RNA binder = binders of r(CAG) RNA repeats, primary screen, biochemical, fluorescence; actives 1.3% (n = 370,000); inhibition, % at 3 µM; r(CAG) RNA repeat, TO-PRO-1 dye displacement fluorescence;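 active means inhibition above the plate cutoff, the mean of all test compounds on that plate plus 3 SD, cut at about 35% in these data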;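 further: higher means more dye released from RNA so lower well fluorescence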
TLR4 MyD88 comp = inhibitors of TLR4-MyD88 association in cells, primary screen, cell-based, HeLa CL3-4, BLA complementation, FRET ratio | Toll-like receptor 4 (Homo sapiens) + Myeloid differentiation primary response protein … | HeLa CL3-4 TLR4/MyD88 BLA complementation | inhibition, % at 8.4 µM | actives 0.18% (n = 200,000) | AID 861, 2007; in the data active means inhibition above about 25%
TLR9-MyD88 block = inhibitors of TLR9-MyD88 association in cells, primary screen, cell-based, CHO, BLA complementation, fluorescence; actives 0.21% (n = 340,000); Toll-like receptor 9 (Homo sapiens) + Myeloid differentiation primary response protein …; inhibition, % at 4.98 µM; AID 504734, 2011; CCF4 FRET ratio;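 active means inhibition above the mean over all tested compounds plus 3 SD, cut at about 21% in these data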
rCAG bind conf = small molecules binding CAG repeat RNA – biochemical, fluorescence, confirmation; actives 70% (n = 4,300); inhibition, % at 3 µM; shares compounds with rCAG RNA binder; r(CAG) RNA repeat, TO-PRO-1 dye displacement fluorescence;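 active means inhibition above a per-plate cutoff, the mean inhibition of sample wells plus 3 SD, cut at about 35% in these data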;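 further: loss of TO-PRO-1 fluorescence as compound displaces dye from 1x1 AA loop RNA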
dCAG dye counter = displacement of TO-PRO-1 from CAG DNA duplex, counter-screen for rCAG RNA repeat binder project, biochemical, fluorescence, TO-PRO-1 dye, d(CAG) DNA oligo. shares compounds with rCAG RNA binder. d(CAG) DNA oligo TO-PRO-1 dye displacement. inhibition, % at 3 µM. actives 94% (n = 4,300);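 active means inhibition above its plate's cutoff, the mean test-well inhibition plus 3 SD, cut at about 4.8% in these data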;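 further: hits displace the dye from DNA and so lower well fluorescence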
dCAG dye DR = inhibitors of DNA CAG/GTC TO-PRO-1 complex, dose response, counter-screen for rCAG RNA repeat binder project, biochemical, fluorescence, TO-PRO-1 dye | shares compounds with rCAG RNA binder | actives 20% (n = 250) | DNA CAG/GTC duplex TO-PRO-1 dye displacement fluorescence | IC50, µM | AID 686960, 2013; in the data active means IC50 below about 10 µM
Large screens that a line does not name were inactive (follow-up assays come after a bar, where shown). Shown are actives, neighbours in structure and some others; about 3.3% of the full set was active somewhere.

CCCCOC(=O)Nc1ccc(S(=O)(=O)Nc2ccc([N+](=O)[O-])cc2)cc1	rCAG RNA binder 51 | rCAG bind conf inactive | dCAG dye counter 9.9
Cc1ccc(-c2nc3ncccn3c2NC(=O)Nc2ccc(F)cc2)cc1	none (no result: ABHD5 PLIN5 PPI, NOD2 RIPK2 PPI, TLR4 MyD88 comp, TLR9-MyD88 block)
Cc1ccccc1NC(=O)CSCC(=O)Nc1ccccc1C	none
COC(=O)C1=C(C)N(C)C(=NCc2ccc(OC)cc2)NC1c1cccc(F)c1 (stereo not given)	none (no result: ABHD5 PLIN5 PPI, NOD2 RIPK2 PPI, TLR4 MyD88 comp, TLR9-MyD88 block)
CCOC(=O)c1sc(N2C(=O)C(O)=C(C(=O)c3ccc(C)o3)C2c2cccc([N+](=O)[O-])c2)nc1C (stereo not given)	rCAG RNA binder 55 (no result: TLR4 MyD88 comp) | rCAG bind conf 78 | dCAG dye counter 42
Oc1ccc(/C=N/N(Cc2ccccc2)c2ccccc2)c(O)c1O	rCAG RNA binder 38 | rCAG bind conf 45 | dCAG dye counter 25
Cc1ccc(-n2c(SCC(N)=O)nc3c(oc4ccccc43)c2=O)cc1	none (no result: TLR4 MyD88 comp)
COC1=CC(C)C2CC3OC(=O)CC4C(C)=C(OC)C(=O)C(C2(C)C1=O)C34C (stereo not given)	none (no result: TLR4 MyD88 comp, TLR9-MyD88 block)
CCCCN1C(=O)c2ccccc2NC1c1ccc(OC)c(COc2ccc(NC(C)=O)cc2)c1 (stereo not given)	none (no result: ABHD5 PLIN5 PPI, NOD2 RIPK2 PPI, rCAG RNA binder, TLR4 MyD88 comp, TLR9-MyD88 block)
CCOc1ccc(Br)cc1S(=O)(=O)Nc1cccc(S(=O)(=O)Nc2ccccc2C(=O)O)c1	rCAG RNA binder 78 (no result: TLR4 MyD88 comp) | rCAG bind conf 83 | dCAG dye counter 48
CCOC(=O)[C@]12CCCC=C1N(Cc1ccc(OC)cc1)C(=O)[C@@H]2CC(=O)NCCCN1CCCC1=O	none (no result: ABHD5 PLIN5 PPI, NOD2 RIPK2 PPI, TLR4 MyD88 comp, TLR9-MyD88 block)
CCCNC(=O)CCCN1C(=O)c2ccccc2Sc2ncccc21	none (no result: TLR4 MyD88 comp)
Cc1ccnn1-c1ccc(C(=O)OCC(=O)Nc2ccc(F)cc2)cc1	none (no result: TLR4 MyD88 comp)
CCCCC[C@@H]1C=C(C(=O)O)[C@H](c2ccc(Cl)c(Cl)c2)N1S(=O)(=O)c1ccc(C)cc1	rCAG RNA binder 85.1 (no result: TLR4 MyD88 comp) | rCAG bind conf 86.8 | dCAG dye counter 52.9
CN(C)c1ccc(N=Nc2ccc(S(=O)(=O)O)cc2)c2ccccc12	rCAG RNA binder 77 | rCAG bind conf 59 | dCAG dye counter 24
CSc1ccc(C(=S)N2CCCCCC2)cc1	none (no result: TLR4 MyD88 comp)
CCOc1cc(C2C(C#N)=C(N)OC3=C2C(=O)CC(C)(C)C3)cc([N+](=O)[O-])c1O (stereo not given)	none
COc1ccc(Nc2ccccc2C(=O)O)cc1	none (no result: TLR9-MyD88 block)
COc1ccccc1NS(=O)(=O)c1ccc(C)c(C(=O)Nc2ccc(S(=O)(=O)Nc3onc(C)c3C)cc2)c1	rCAG RNA binder 63 (no result: TLR4 MyD88 comp) | rCAG bind conf 57 | dCAG dye counter 22
CC(NC(=O)c1ccc(OC2CCN(Cc3ccccn3)CC2)cc1)c1nccs1 (stereo not given)	none (no result: TLR4 MyD88 comp)
COc1cc(/C=C2\SC(=O)N(c3cccc(Cl)c3)C2=O)cc([N+](=O)[O-])c1O	rCAG RNA binder 36.9 | rCAG bind conf 85.3 | dCAG dye counter 44.5
CCOC(=O)c1ccc(S(=O)(=O)Nc2cc(S(=O)(=O)Nc3ccc(OC)cc3)ccc2O)cc1	rCAG RNA binder 62 (no result: TLR4 MyD88 comp) | rCAG bind conf 52 | dCAG dye counter 22
Clc1ccc(-c2csc(N3CCSCC3)n2)cc1	none
COC(=O)[C@]12C[C@H](CC(=O)NCCCCc3ccccc3)C(=O)N(Cc3ccc4c(c3)OCO4)C1=C[C@H](C(C)C)O[C@@H]2C1CC1	none (no result: ABHD5 PLIN5 PPI, NOD2 RIPK2 PPI, TLR4 MyD88 comp, TLR9-MyD88 block)
COc1cc(OC)c(NC(=O)c2ccc3c(SCC(=O)O)c4c(nc3c2)CCCC4)cc1Cl	rCAG RNA binder 51 | rCAG bind conf 62 | dCAG dye counter 24
Cc1ccccc1S(=O)(=O)NC(=O)C1(C)CCN1C(=O)Cc1ccc(C(C)(C)C)cc1 (stereo not given)	rCAG RNA binder 40 (no result: TLR4 MyD88 comp, TLR9-MyD88 block) | rCAG bind conf inactive | dCAG dye counter 8.7
CCN(C)C1CN(Cc2cn(CCCOC)nn2)S(=O)(=O)C1 (stereo not given)	none (no result: TLR4 MyD88 comp, TLR9-MyD88 block)
COc1ccc(C2=NOC(Cn3nc(-c4ccccc4C)cc3C(=O)O)C2)cc1 (stereo not given)	rCAG RNA binder 38.8 (no result: TLR4 MyD88 comp) | rCAG bind conf inactive | dCAG dye counter 5.0
O=C(O)c1cccc(NC(=S)N/N=C/c2ccccc2OCc2cccc(Br)c2)c1	rCAG RNA binder 77 | rCAG bind conf 79 | dCAG dye counter 45
O=C(O)c1ccc(Cl)c(S(=O)(=O)N(Cc2ccccc2)c2ccccc2)c1	rCAG RNA binder 38.3 (no result: TLR4 MyD88 comp) | rCAG bind conf 38.9 | dCAG dye counter 9.6
COc1ccc(C(=O)COC(=O)/C=C/c2ccc(S(=O)(=O)Nc3cccc(S(N)(=O)=O)c3)cc2)cc1	rCAG RNA binder 46 | rCAG bind conf 60 | dCAG dye counter 20
O=C1NC(=Nc2cccc(O)c2)S/C1=C\c1cccc([N+](=O)[O-])c1	rCAG RNA binder 47 (no result: TLR4 MyD88 comp) | rCAG bind conf inactive | dCAG dye counter 11
C[C@@H]1CCCCO[C@H](CN(C)Cc2ccc(C(=O)O)cc2)[C@H](C)CN([C@@H](C)CO)C(=O)c2cc(NC(=O)Nc3ccc(C(F)(F)F)cc3)ccc2O1	rCAG RNA binder 50 (no result: TLR4 MyD88 comp) | rCAG bind conf 53 | dCAG dye counter 15
C=C1[C@@H](OC(C)=O)C=C[C@@]2(C)C=CC(=O)[C@@](C)(OC(C)=O)[C@@H]2[C@@H](OC(C)=O)[C@]2(O)[C@@H](C)C(=O)O[C@H]2[C@H]1Cl	none (no result: TLR4 MyD88 comp, TLR9-MyD88 block)
Brc1ccc(-c2nn3c(-c4ccccn4)nnc3s2)o1	none
CCOC(=O)[C@]12CCCC3=C1N(CCC3)C(=O)[C@@H](CC(=O)N1CCOCC1)C2	none (no result: ABHD5 PLIN5 PPI, NOD2 RIPK2 PPI, TLR4 MyD88 comp, TLR9-MyD88 block)
COc1cccc(CN2CCC2(C)C(=O)Nc2ccc3c(c2)OCO3)c1F (stereo not given)	none (no result: TLR4 MyD88 comp, TLR9-MyD88 block)
Cc1cc2oc(=O)cc(-c3cc4ccccc4o3)c2cc1O	none (no result: TLR4 MyD88 comp)
O=C(O)c1ccccc1Nc1cccc(OCc2ccc3ccccc3n2)c1	rCAG RNA binder 70 (no result: TLR4 MyD88 comp) | rCAG bind conf 71 | dCAG dye counter 31 | dCAG dye DR inactive
O=C(O)c1ccccc1N1C(=O)C2C3c4ccccc4C(Br)(c4ccccc43)C2C1=O (stereo not given)	rCAG RNA binder 35 | rCAG bind conf inactive | dCAG dye counter 4.5
